Only some compounds are listed: those with a hit (about 15% of all), similar ones and a draw of the others.
12-LOX inh: Primary qHTS assay for inhibitors of human arachidonate 12S-lipoxygenase (ALOX12): Round 2 | actives 1.1% (n = 580,000) | purified 12hLO, xylenol orange hydroperoxide absorbance | Potency, µM (doses to about 108 µM), for the others: at the highest dose activity change, negative = inhibition, usual class: inhibitors
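Hydroperoxide product was detected by ferrous iron/xylenol orange as the 573 to 405 nm absorbance ratio. Arachidonic acid at 40 uM (final) was turned over for 30 min at room temperature by 150 nM human 12hLO, pH 7.0 Hepes buffer, after 15 min compound preincubation.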
DT40 TDP1 CPT: qHTS for Inhibitors of human tyrosyl-DNA phosphodiesterase 1 (TDP1): qHTS in cells in presence of CPT | chicken DT40 Tdp1-/-;hTDP1 cells + 20 nM CPT, ATP luminescence, 48 h | Potency, µM (top dose mostly 46.2 µM), inactives show at the top dose activity change, negative = growth inhibition, most hits filed as inhibitors | actives 12% (n = 420,000) | AID 686979, 2013; further: nearly all actives have a fitted effect of over 55% in size
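Cell growth measured by CellTiter-Glo luminescence after a minimum 48 h, 37 C compound exposure with 20 nM CPT in Tdp1-knockout DT40 cells stably expressing hTDP1, seeded 400/well; qHTS titration format.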
RORgamma inh: qHTS for inhibitors of ROR gamma transcriptional activity; actives 5.4% (n = 310,000); Drosophila S2 Gal4-RORgamma UAS-luciferase reporter, 20 h; Nuclear receptor ROR-gamma (Mus musculus), P51450; Potency, µM (highest dose often 53.6 µM), without a hit: at the top dose activity change, negative = inhibition, most hits filed as inhibitors; further: nearly all actives have a fitted effect of over 60% in size
Target sequence (P51450 whole entry, looked up, the tested form may be a part): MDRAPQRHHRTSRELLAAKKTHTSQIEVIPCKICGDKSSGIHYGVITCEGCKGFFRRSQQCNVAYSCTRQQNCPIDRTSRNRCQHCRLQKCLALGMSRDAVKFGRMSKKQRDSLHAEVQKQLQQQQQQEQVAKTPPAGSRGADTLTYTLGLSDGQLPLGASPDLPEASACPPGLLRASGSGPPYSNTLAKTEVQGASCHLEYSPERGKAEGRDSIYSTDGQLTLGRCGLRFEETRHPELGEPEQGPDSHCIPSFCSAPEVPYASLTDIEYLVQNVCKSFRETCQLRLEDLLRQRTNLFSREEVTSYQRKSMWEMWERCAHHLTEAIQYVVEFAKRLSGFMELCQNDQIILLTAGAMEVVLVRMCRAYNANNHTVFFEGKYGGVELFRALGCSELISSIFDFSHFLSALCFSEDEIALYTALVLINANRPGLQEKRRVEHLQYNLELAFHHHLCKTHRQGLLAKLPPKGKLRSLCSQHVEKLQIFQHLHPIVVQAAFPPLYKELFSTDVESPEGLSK
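Read-out: Photinus luciferase luminescence; inhibitors lower reporter signal. Insect Schneider cells with Gal4-ROR gamma fusion under metallothionein promoter, UAS reporter; 700 uM final copper sulfate induction, 20 hr, ambient temperature.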
TDP1 cell noCPT: qHTS for Inhibitors of human tyrosyl-DNA phosphodiesterase 1 (TDP1): qHTS in cells in absence of CPT; DT40 Tdp1-/- hTDP1 cells, no CPT, ATP luminescence, 48 h; Potency, µM (titrated, usually from 46.2 µM), inactives show at the highest dose activity change, negative = growth inhibition, most hits filed as inhibitors; actives 15% (n = 420,000); AID 686978, 2013; further: nearly all actives have a fitted effect of over 55% in size
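DT40 Tdp1-/-;hTDP1 cells, no CPT (DMSO vehicle only), 400 cells/well; compounds pin-transferred; ≥48 hr, 37 °C; CellTiter-Glo 30 min RT dark, luminescence read.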
VP16 counter: VP16 counterscreen qHTS for inhibitors of ROR gamma transcriptional activity; Drosophila S2 Gal4-VP16 UAS-luciferase, luminescence, 20 h; Potency, µM (series often up to 53.6 µM), without a hit: top-dose activity, negative = inhibition, most hits filed as inhibitors; actives 3.5% (n = 310,000); AID 2546, 2010;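 further: Gal4-VP16 expression switched on by copper sulfate through the metallothionein promoter; nearly all actives have a fitted effect of over 50% in size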
ELG1 DNA repair: qHTS screen for small molecules that inhibit ELG1-dependent DNA repair in human embryonic kidney (HEK293T) cells expressing luciferase-tagged ELG1 | actives 2.3% (n = 330,000) | Potency, µM (top dose mostly 46.1 µM), for inactives: at the top dose activity change, negative = inhibition, actives largely listed as inhibitors | AID 504467, 2011 | HEK293T ELG1-luciferase reporter, luminescence, 16 h; DNA damage induced by 5-fluorouridine; further: nearly all actives have a fitted effect of over 55% in size
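Quantitative HTS, concentration-response format. 2,000 cells/well co-treated with 5-fluorouridine and compound, 16 hr in 5% CO2 at 37 °C; ONE-Glo luminescence read after 30 min.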
* marks the source's active call; other numbers are inactive results; ? = inconclusive; . = no result shown; [ ] = another dose, or the depositor's remark. The call rests on the fitted dose curve; in most records, active means well fitted curve in the direction sought with a large enough effect; inconclusive means small, poorly fitted or top-dose-only effect, or another doubt; inactive means no such curve, though single readings can be large; an effect the other way counts as inactive or inconclusive. On the % scale 0 is the no-effect control and ±100 the full control effect; potency means the concentration at half of the fitted maximal effect.

SMILES	12-LOX inh	DT40 TDP1 CPT	RORgamma inh	TDP1 cell noCPT	VP16 counter	ELG1 DNA repair
Cc1ccc(NC(=Nc2ccc(Br)cc2)N2CCOCC2)cc1C	-9%	?	1%	21µM*	-3%	-11%
Clc1ccc(-c2csc(NC3CC3)n2)cc1Cl	10µM*	.	.	.	.	.
Cc1ccc(NC(=O)Cc2ccccc2)c(C)c1	.	.	10%	.	-16%[10 µM]	22%
CCCCCC(=O)N=Nc1c(O)[nH]c2ccc([N+](=O)[O-])cc12	-27%	0%	-3%	?	-4%	5%
Cc1ccc(NC(=O)c2csc(-c3ccccc3)c2C)cc1	-25%	?	2µM*	?	2µM*	?
O=C1CCCC(O)=C1C1C2=C(CCCC2=O)OC2=C1C(=O)CCC2	1%	-3%	-6%	-9%	-8%	7%
Cc1cnc(C(=O)Nc2ccc(N3CCN(C(=O)OC(C)(C)C)CC3)cc2)cn1	0%	4.6µM*	24%	2.3µM*	6%	?
Cc1cccc2sc(N(CCCN(C)C)C(=O)c3cccc(F)c3)nc12	-30%	.	.	.	.	.
Cc1ccc(C(=O)NC2CCN(c3cc(-c4ccccc4)[nH]n3)C2)cc1 (centres undefined)	12%	.	.	.	.	.
CC(C)(C)OC(=O)C[C@H]1C/C=C\C[C@H](CC(=O)N(CCO)Cc2ccccc2)C(=O)N2CCC[C@H]2COC1=O	0%	26µM*	.	?	.	?
Cc1cccnc1NC(=O)c1ccc(S(=O)(=O)N2CCCCCC2)cc1	1%	-10%	.	-9%	.	1%
Clc1cccc(CNc2nnnn2-c2ccccc2)c1	0%	?	35%	16µM*	-13%	?
Cc1ccc(C)c(N2CCN(C(=O)COc3cc(=O)n(C)c4ccccc34)CC2)c1	-22%	15µM*	37%	?	-5%	?
CCc1cccc2c1NC(=O)C21N2CCCC2C(C(=O)c2ccc3ccccc3c2)C12C(=O)Nc1ccccc12 (centres undefined)	-11%	18µM*	16%	13µM*	?	-7%
CC(C)C1C(=O)N(Cc2cn(CCC3OCCO3)nn2)CCS(=O)(=O)N1Cc1ccc(-c2ccc(F)cc2)cc1 (centres undefined)	3%	?	.	?	.	.
CCCC1C=CCN1C(=O)c1cc(-c2ccncc2)nc2ccccc12 (centres undefined)	-17%	.	.	.	.	.
CCOC(=O)Cc1csc(N/N=C\c2cccc(Br)c2)n1	-14%	13µM*	10µM*	?	?	21%
CC(=O)NS(=O)(=O)c1ccc(NC(=O)c2ccc3c(c2)OCO3)cc1	3%	5%	20µM*	10%	0%	?
O=C(c1cocn1)N1C[C@@H](COc2ccncc2)[C@H](c2ccccn2)C1	66%	.	.	.	.	.
COc1ccc(CCNC(=O)C2CCN(S(=O)(=O)c3cccc4cccnc34)CC2)cc1OC	.	16µM*	7%	?	-3%	4%
CNc1ncnc2c1ncn2[C@H]1CN(Cc2cccc3ccccc23)C[C@@H](CO)O1	-26%	23µM*	.	?	.	.
COc1ccc(C2c3c(-c4ccccc4O)n[nH]c3C(=O)N2Cc2ccco2)cc1OC (centres undefined)	10%	-6%	7%	-20%	-3%	0%
CCN1C(=O)c2ccccc2Sc2ccc(NC(=O)Nc3cc(C)cc(C)c3)cc21	?	12µM*	.	6.5µM*	.	.
COc1cccc(Nc2nc3ccccc3nc2NS(=O)(=O)c2cccc3nsnc23)c1	-15%	.	.	.	.	.
CC(=O)N1CCN(c2ccnc3cc(Cl)ccc23)CC1	4%	-13%	14%	-28%	-5%	?
SMILES	12-LOX inh	DT40 TDP1 CPT	RORgamma inh	TDP1 cell noCPT	VP16 counter	ELG1 DNA repair
COc1ccc(C2CC(c3ccccc3)=NN2C(=O)CN2CCN(Cc3ccccc3)CC2)cc1 (centres undefined)	-25%	?	?	26µM*	-6%	18µM*
O=C(Cc1c[nH]c2ccccc12)NC(c1ccccc1)c1ccccc1	13%	.	.	.	.	.
COC(=O)c1c(N)n(CCCN2CCOCC2)c2nc3ccccc3nc12	0%	-1%	-8%	-12%	-17%	-20%
COc1ccccc1C1C(C(N)=O)=C(C)Nc2nc(-c3ccc(Cl)cc3)nn21 (centres undefined)	22%[57.4 µM]	3%	-2%	10%	-3%	?
CCOC(=O)c1ccccc1NC(=O)CSc1ccc(-c2ccccn2)nn1	0%	3.7µM*	-20%	?	-3%	2%
O=C(Nc1ccc(F)cc1)N1CCCC(Cn2c(C3CC3)nc3cccnc32)C1 (centres undefined)	5%	.	.	.	.	.
N#Cc1cccc(OCC(=O)Nc2ccccc2)c1	55%	.	.	.	.	.
CCOc1cc(C(=O)O)ccc1OCc1ccccc1	-25%	.	.	.	.	.
N#C/C(=C\c1cn(Cc2ccc(F)cc2)c2ccccc12)C(=O)NCc1ccco1	?	18µM*	?	?	11µM*	?
O=C(Nc1ccc(Cl)cc1)N1CCC(c2nnc3n2C(C(=O)N2CCOCC2)CC3)CC1 (centres undefined)	5%[6.33 µM]	.	.	.	.	.
CC(C)C(=O)N1CCCC(c2noc(COc3ccccc3F)n2)C1 (centres undefined)	19%	.	.	.	.	.
CCOC(=O)C(Cc1cc(C)c(CC(C(=O)OCC)C(=O)OCC)cc1C)C(=O)OCC	73%	.	.	.	.	.
CC(C)CCC(=O)N1CCC2(CC1)CC(O)CCO2 (centres undefined)	40%	.	.	.	.	.
Cc1nnc(N/N=C/c2ccccc2O)n1N	48%	-17%	1.3µM*	4%	?	-19%
O=C(C1CC1)N1CCc2cc(Br)cc(S(=O)(=O)NCCCN3CCCC3)c21	20%	18%	15%	-6%	-14%	1%

Source: PubChem BioAssay
